These results are taken from PubChem BioAssay.

Molecules are shown by their SMILES. The source made the active and inactive calls.

This experiment in a line: basal CRE-LacZ reporter activity in PC12 – cell-based, unstimulated, primary screen (AID 1145). Particulars: no forskolin, luminescence, 4.5 h, higher = more signal, called active from +8 up or from −8 down.
In the case of `Cc1ccccc1C(O)C1C=CC2C(=O)N(c3ccccc3)C(=O)C2N1Nc1ccccc1F` (stereo not given), the z-score was -1.09 (inactive).

For the compound `COC(=O)[C@@]1(CCS(=O)(=O)c2ccccc2)N=C(c2ccc(OCCCO)cc2)O[C@H]1c1ccccc1N=[N+]=[N-]`, the z-score is 0.377 (inactive).

Take `C=C(CCCC)C(=O)CC[C@H](OC(=O)c1cccnc1)c1ccc(CO)o1`: the z-score is -0.117 (inactive).

Take `COCCOC(=O)N1C(=O)[C@@]2(c3cc(C#CC4(O)CCCCCC4)ccc31)[C@H](c1ccc(OCCO)cc1)N1[C@H](c3ccccc3)[C@H](c3ccccc3)OC(=O)[C@H]1[C@@H]2C(N)=O`: the z-score is 0.468 (inactive).

Take `CN(C)C(=O)[C@]1(Cc2ccccc2)N=C(c2ccc(OCCCO)cc2)O[C@@H]1c1ccccc1`: the z-score was 1.24 (inactive).

On to `COc1ccc(C#Cc2ccc3c(c2)[C@]2(C(=O)N3)[C@H](C(=O)Nc3nc4ccccc4s3)[C@H]3C(=O)O[C@H](c4ccccc4)[C@H](c4ccccc4)N3[C@@H]2c2ccc(OCCO)cc2)cc1`, for which the z-score is -1.43 (inactive).

`CCOC(=O)C[C@H]1[C@H](OC(=O)c2ccc(C(=O)c3ccccc3)cc2)[C@@H](NC(=O)c2ccc3ccccc3c2)c2cc(OCCCO)ccc2N1C(=O)c1ccc2ccccc2n1`: the z-score is -0.244 (inactive).

Take `CN(C)CCCCNC(=O)[C@H]1C[C@H]2C(=O)N[C@@H](Cc3ccccc3)C(=O)N2[C@H]1c1cccc(OCCO)c1`: the z-score is -1.07 (inactive).

In the case of `C=C(CC1([C@@H](NP(=O)(c2ccccc2)c2ccccc2)[C@H]2C[C@@H]2CCN(C(=O)OCC)S(=O)(=O)c2ccc(C)cc2)CC1)c1ccccc1`, the z-score was -0.196 (inactive).

With `C=C(CCCC)/C(=C/C[C@H](OC(C)=O)c1cccc(OCCO)c1)c1cc(C(=O)OC)ccc1OC`, the z-score is 12.1 (active).

In the case of `C=CCNC(=O)[C@H]1[C@@H]2C(=O)O[C@@H](c3ccccc3)[C@@H](c3ccccc3)N2[C@@H](c2ccccc2OCCO)[C@]12C(=O)N(C(=O)OCCOC)c1ccccc12`, the z-score was -0.195 (inactive).

On to `O=C1OCCC/C=C\[C@H]2OC34C=CCN(Cc5ccccc5)C(=O)[C@H]3N(CCCCCO)C(=O)[C@@H]4C12` (stereo not given in full), for which the z-score was 0.732 (inactive).

For the compound `CC(C)(C)OC(=O)CC[C@]1(C(=O)N2CCOCC2)N=C(c2ccc(OCCCO)cc2)O[C@H]1c1ccccc1CN=[N+]=[N-]`, the z-score is -0.263 (inactive).

`CCCC=C(CCC)[C@@H](NC(=O)c1ccco1)c1ccc(C(=O)OC)cc1`: the z-score is 0.0143 (inactive).

Regarding `COC(=O)c1c(CC[C@@H](CO)NC(=O)N[C@@H](Cc2ccccc2)Cn2cc(-c3cncn3C)nn2)oc(C(C)=O)c1C(=O)OC`, the z-score was -0.491 (inactive).

For `COC(=O)[C@@]1(Cc2ccc(OC)cc2)[C@H]2c3cc(C(=O)N(C)C)n(Cc4ccsc4Br)c3C[C@H]2CN1C(=O)c1ccccc1`, the z-score is 0.597 (inactive).

With `C=CCC(OC(C)=O)[C@@H]1[C@@H](N(Cc2ccc(-c3ccccc3)cc2)C(=O)c2ccc(-c3ccccc3)cc2)c2cc(OCCCO)ccc2N1C(=O)c1ccc2ccccc2n1` (stereo not given in full), the z-score was 0.992 (inactive).

Turning to `O=C1c2ccccc2[C@](Cc2ccccc2I)(C(=O)O)[C@H](c2ccc(CO)cc2)N1Cc1ccccc1`, the z-score is 0.0548 (inactive).

Consider `COCC(=C=CC[C@@H](O)c1cccc(OCCO)c1)C[C@@H](O)COCc1ccccc1`, for which the z-score was 5.99 (inactive).

As to `C[N+](C)(C)CCCCCCNC(=O)[C@@H]1C[C@@H]2C(=O)N[C@@H](Cc3ccccc3)C(=O)N2[C@@H]1c1ccc(O)cc1`, the z-score is -0.805 (inactive).

`COCCOC(=O)N1C(=O)[C@@]2(c3ccccc31)[C@H](c1ccc(OCCO)cc1)N1[C@H](c3ccccc3)[C@H](c3ccccc3)OC(=O)[C@H]1[C@@H]2C(=O)N1CCN(c2ncccn2)CC1`: the z-score is 0.22 (inactive).

Turning to `COCCOC(=O)N1C(=O)[C@@]2(c3cc(C#CCCO)ccc31)[C@H](c1ccccc1OCCO)N1[C@H](c3ccccc3)[C@H](c3ccccc3)OC(=O)[C@H]1[C@@H]2C(=O)N1CCc2cc(OC)c(OC)cc2C1`, the z-score is 1.72 (inactive).

As to `C=CCC(OC(C)=O)[C@@H]1[C@@H](N(Cc2cc3ccccc3o2)C(=O)Cc2ccc(OC)cc2)c2cc(OCCCO)ccc2N1C(=O)Cc1ccc(OC)cc1` (stereo not given in full), the z-score is 0.469 (inactive).

Consider `CC(C)C[C@H]1NC(=O)[C@@]23C(=O)N[C@@H](Cc4ccccc4)C2[C@H](C)[C@@]2(C)O[C@H]2C3/C=C/C/C=C\CNC(=O)[C@@H]2CCCN2C1=O` (stereo not given in full), for which the z-score is 0.13 (inactive).

Take `COCCOC(=O)N1C(=O)[C@@]2(c3cc(C#CCC(C(=O)OC)C(=O)OC)ccc31)[C@H](c1ccc(OCCO)cc1)N1[C@H](c3ccccc3)[C@H](c3ccccc3)OC(=O)[C@H]1[C@@H]2C(=O)N1CCCCCCC1`: the z-score is -0.467 (inactive).

For `COCC(=C=CC[C@@H](O)c1ccc(OCCO)cc1)C[C@@H](O)COCc1ccccc1`, the z-score is 10.3 (active).

For `COC(=O)[C@@H]1N=C(c2ccc(OCCCO)cc2)O[C@@H]1c1ccccc1CN=[N+]=[N-]`, the z-score was -0.268 (inactive).

As for `C=C(COC)C(=O)CC[C@@H](OC(C)=O)c1ccc(OCCO)cc1`, the z-score is 0.625 (inactive).

With `O=C(NCCO)C1=C[C@H](Oc2ccccc2I)[C@@H](O)[C@H](NCc2ccc(F)cc2)C1`, the z-score was 4.56 (inactive).

For the compound `O=C1O[C@@H](c2ccccc2)[C@@H](c2ccccc2)N2[C@@H](c3ccc(OCCO)cc3)[C@]3(C(=O)Nc4ccc(C#CCCO)cc43)[C@@H](C(=O)Nc3nc4ccccc4s3)[C@H]12`, the z-score is 0.389 (inactive).

For the compound `NCCCC[C@@H]1NC(=O)[C@H]2C[C@@H](C(=O)O)[C@@H](c3cccc(OCCO)c3)N2C1=O`, the z-score was -0.943 (inactive).

Turning to `COCCOC(=O)N1C(=O)[C@@]2(c3cc(C#CCCO)ccc31)[C@H](C(=O)N1CCc3cc(OC)c(OC)cc3C1)[C@H]1C(=O)O[C@H](c3ccccc3)[C@H](c3ccccc3)N1[C@@H]2c1ccccc1OCCO`, the z-score is -0.89 (inactive).

As for `COC(=O)[C@@]1(Cc2ccccc2)[C@@H]2[C@@H](CC(=O)[C@H]2CC(=O)C(=O)N(C)C)CN1C(=O)c1ccccc1`, the z-score is 0.201 (inactive).

As for `O=C1O[C@H](c2ccccc2)[C@H](c2ccccc2)N2[C@H]1[C@@H](C(=O)N1CCN(c3ncccn3)CC1)[C@]1(C(=O)Nc3ccccc31)[C@H]2c1ccc(O)cc1`, the z-score is 0.299 (inactive).

For the compound `CCOC(=O)C1=CC[C@@H](c2ccccc2Cl)N(S(=O)(=O)c2ccc(C)cc2)[C@H]1c1cccc(OC)c1`, the z-score is 0.425 (inactive).
